About 1,000 (0.3%) of roughly 330,000 compounds were called active. A call without a number means that no potency is given here. Inconclusive results (about 3%) are left out. The call rests on the fitted dose curve; in most records, active means well fitted inhibition curve with a large enough effect; inconclusive means small, poorly fitted or top-dose-only effect; inactive means no such curve, though single readings can be large or run the other way; tested in mouse RAW 264.7 cells. This excerpt belongs to a sample that is enriched for actives.
Potency means the concentration at half of the fitted maximal effect.

The nature of this test: qHTS for Inhibitors of Cell Surface uPA Generation. Further: nearly all actives have a fitted effect of over 55% in size. Particulars: cell surface uPA generation assay; series mostly up to 38.3 µM. The source says: The overall objective of this project is to perform a quantitative high throughput screen (qHTS) to identify novel compounds that inhibit the generation of cell surface urokinase activity. The urokinase plasminogen activator (uPA) is one of the two primary endogenous systems that mediate plasminogen activation into plasmin. Members of this system, including uPA and its receptor (uPAR), are overexpressed in several malignant tumors. This system plays a major role in adhesion, migration, invasion and metastasis of cancer cells. Small molecule inhibitors of the uPA system will serve as probes to understand the molecular mechanisms of the uPA cascade and better understanding the microenvironmental circumstances that facilitate the activation of plasminogen by uPA, and finally may provide novel candidate agents for anticancer drug therapy.
[…] […] Upon inhibition of the uPA activation cascade, the subsequent cell surface uPA activity-dependent translocation of LF into the cytoplasm is inhibited. ATP-Lite is used to measure intracellular ATP concentrations, which remain increased if LF entry into the cytoplasm is inhibited. This validation assay was performed using a small set of validation compounds.
NIH Chemical Genomics Center [NCGC]
NIH Molecular Libraries Probe Centers Network [MLPCN]
Assay Submitter (PI): Thomas Bugge, National Institute of Dental and Craniofacial Research, NIH
Cultured RAW 264.7 were dispensed into 1536-well clear bottom, white walled tissue culture plates at a density of 4000 cells/well and were incubated overnight (12-16 h) at 37 C in a 5% CO2 incubator. Serially diluted compounds in 23 nl DMSO were added to cells. […] Compound and reagent-treated plates were incubated for 24 h at 37 C in a 5% CO2 incubator. Perkin Elmer ATPlitetrade mark 1 step (3 ul) was then added to each well. Luminescence was detected using a Perkin Elmer ViewLuxtrade mark plate reader.
1.Dispensing RAW 264.7 cells into 1536-well, white walled tissue culture plates at a density of 4000 cells/well (4 uL).
2.Incubation at 37 C in a 5% CO2 incubator overnight.
3.Serially diluting compounds (1:5 serial dilution; 0.0024 uM to […] final concentration) in 23 nl DMSO.
5.Incubating the compound and reagent-treated plates for 24 hours at 37 C in a 5% CO2 incubator.
6.Adding ATP-Lite (3 ul).
7.Reading plates by ViewLux with an exposure length of 5 seconds.
Take `CC1=CC(=Cc2sc3ccccc3[n+]2C)C=C(C)O1`: the Potency was 5.01 µM (active).

With `CC(=O)OC1C2(CC3N4C(=O)C5(CO)SSC4(CC31O)C(=O)N5C)OC(C)C(C)(C)C2=O` (stereo not given), the Potency result is “inactive”.

Take `Cc1cc(C)c2c(c1)NP(=S)(c1ccccc1)N2` (stereo not given): the Potency result was “inactive”.

Consider `CCOc1ccc(-c2cc(C)[n+](CCN(CC)CC)c(-c3ccc(OCC)cc3)c2)cc1`, for which the Potency was 3.55 µM (active).

Regarding `CCOC(=O)C1(c2ccccc2)CCN(CC(O)c2ccc(NC(C)=O)cc2)CC1` (stereo not given), the Potency entry is “inactive”.

Take `CC1CCCN1CCC(C(N)=O)(c1ccccc1)c1ccccc1` (stereo not given): the Potency result was “inactive”.

On to `CC1C(=O)OC2CCN3CC=C(COC(=O)C(C)(O)C1(C)O)C23` (stereo not given), for which the Potency result was “inactive”.

As for `CC12CCC3C(CCC4CC(=O)CCC43C)C1CC(=NO)C2=O` (stereo not given), the Potency entry was “inactive”.

`C=C(C)C1(CCCC)C(=O)NC(=S)NC1=O`: the Potency entry was “inactive”.

Take `CC1(c2cccc([N+](=O)[O-])c2)CC(C)(C)N(C(=O)c2ccccc2)c2ccccc21` (stereo not given): the Potency result is “inactive”.

Values taken from PubChem BioAssay AID540303 (National Center for Advancing Translational Sciences (NCATS), 2011).
